Measurements published in PubChem BioAssay AID602244 (Sanford-Burnham Center for Chemical Genomics, 2012).
About 1,300 (0.36%) of roughly 360,000 compounds were called active. This excerpt belongs to a sample that is enriched for actives. Unmarked numbers belong to inactive results. Cut-off read from the data, not from the text of the source: active = inhibition above about 34% (passing the limit was not always enough); inactive = the rest.

Biological target: C-X-C chemokine receptor type 6 (Homo sapiens) (UniProt O00574)
Sequence (O00574 whole entry, looked up): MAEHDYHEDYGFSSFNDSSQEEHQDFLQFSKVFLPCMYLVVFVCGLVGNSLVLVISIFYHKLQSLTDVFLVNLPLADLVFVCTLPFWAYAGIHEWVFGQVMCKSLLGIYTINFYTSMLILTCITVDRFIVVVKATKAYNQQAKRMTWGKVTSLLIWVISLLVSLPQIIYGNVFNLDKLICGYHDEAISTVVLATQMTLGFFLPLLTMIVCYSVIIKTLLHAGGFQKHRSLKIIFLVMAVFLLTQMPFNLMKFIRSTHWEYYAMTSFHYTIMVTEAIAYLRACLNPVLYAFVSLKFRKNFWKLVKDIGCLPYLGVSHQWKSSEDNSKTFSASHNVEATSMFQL
Experiment: blockade of CXCL16-induced CXCR6 beta-arrestin recruitment – cell-based, luminescence, CHO-K1 PathHunter, 1536-well, primary screen (AID 602244);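 note: antagonist mode with CXCL16 agonist at 10 nM final; 0% = 10 nM CXCL16 with DMSO and 100% = unstimulated wells without agonist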
Settings: at 20 µM, hits give high values

Q: With C=CCN1C(=O)C2(C(C(=O)OCC)=C(N)Oc3c2c(=O)oc2ccccc32)c2ccccc21 (stereo not given) as the molecule, how does the inhibition read?
A: The inhibition was -2.4%.

Q: With CC(=O)OC1C2(CC3N4C(=O)C5(CO)SSC4(CC31O)C(=O)N5C)OC(C)C(C)(C)C2=O (stereo not given) as the molecule, how does the inhibition read?
A: Its inhibition is 99.4% (active).

Q: Which inhibition does the source give for CCCC[N+]1(C)C2CC(OC(=O)C(CO)c3ccccc3)CC1C1OC12 (stereo not given) here?
A: The inhibition was 0.8%.

Q: With CNC(=O)O/N=C(\N)Cc1csc2ccc(Cl)cc12 as the molecule, how does the inhibition read?
A: The inhibition was 0%.

Q: O=C(N/N=C/c1c(O)n(Cc2ccccc2)c(=O)[nH]c1=O)c1ccccc1 was tested. Which inhibition did it give?
A: The inhibition was 7.9%.

Q: Oc1cc2c(cc1CN1CCN(c3ccccc3)CC1)OCO2 was tested. Which inhibition did it give?
A: Its inhibition is 5.6%.

Q: How did the inhibition turn out when Cc1ccc(-c2nn(CCC#N)cc2C(=O)O)cc1C was run?
A: The inhibition was 9.5%.

Q: How did the inhibition turn out when COc1ccc(S(=O)(=O)NCc2ccc(C(=O)N3CCC4(CC3)OCCO4)cc2)cc1 was run?
A: The inhibition was 3.3%.

Q: With CCCCC(=O)N/N=C/c1c(O)n(CC)c(=S)n(CC)c1=O as the molecule, how does the inhibition read?
A: The inhibition was 58.7% (active).

Q: With Cc1cc(C)cc(NC(=S)NC2CC3CCCC(C2)N3Cc2cccs2)c1 (stereo not given) as the molecule, how does the inhibition read?
A: The inhibition was 3.2%.

Q: How did the inhibition turn out when CCOC(=O)C1=C(C)OC(N)=C(C(=O)OC)C12C(=O)Nc1ccc(Br)cc12 (stereo not given) was run?
A: The inhibition was 9.8%.

Q: With Cc1cccc(N2C(=O)NC(=O)/C(=C\c3cnn(-c4ccccc4)c3)C2=O)c1 as the molecule, how does the inhibition read?
A: The inhibition was 51.1% (active).

Q: How did the inhibition turn out when O=C1NC(=O)C(CCOc2ccccc2)(CCc2ccccc2)C(=O)N1 was run?
A: The inhibition was -10%.

Q: For Cn1c(O)c(C=NCCCC(=O)O)c(=O)n(C)c1=O, which inhibition is on record?
A: Its inhibition is -3.2%.

Q: For C/C=C/CC1(CC)C(=O)NC(=S)NC1=O, which inhibition is on record?
A: The inhibition was -5.1%.
